Measured values published in PubChem BioAssay AID933 (National Center for Advancing Translational Sciences (NCATS), 2007).
Results filed as inconclusive are left out. Activity calls are given as the source filed them. Calls follow the shape of the dose curve; as a rule, active = well fitted activation curve with a large enough effect in the signal ratio, with a control signal flat; inconclusive = small, poorly fitted or top-dose-only effect, or a change in a side signal; inactive = flat fitted curve, though single readings scatter; the % refers to the signal ratio.

These compounds were tested against Thyrotropin receptor (Homo sapiens) (UniProt P16473) (assay: Secondary Concentration-Response Assay for Agonists of the Thyroid Stimulating Hormone Receptor: HTRF Activity Detection). Details: HEK293-TSHR cells, cAMP HTRF ratio, 30 min; series mostly up to 91.7 µM.
Sequence of Thyrotropin receptor (Homo sapiens) (P16473 whole entry, looked up): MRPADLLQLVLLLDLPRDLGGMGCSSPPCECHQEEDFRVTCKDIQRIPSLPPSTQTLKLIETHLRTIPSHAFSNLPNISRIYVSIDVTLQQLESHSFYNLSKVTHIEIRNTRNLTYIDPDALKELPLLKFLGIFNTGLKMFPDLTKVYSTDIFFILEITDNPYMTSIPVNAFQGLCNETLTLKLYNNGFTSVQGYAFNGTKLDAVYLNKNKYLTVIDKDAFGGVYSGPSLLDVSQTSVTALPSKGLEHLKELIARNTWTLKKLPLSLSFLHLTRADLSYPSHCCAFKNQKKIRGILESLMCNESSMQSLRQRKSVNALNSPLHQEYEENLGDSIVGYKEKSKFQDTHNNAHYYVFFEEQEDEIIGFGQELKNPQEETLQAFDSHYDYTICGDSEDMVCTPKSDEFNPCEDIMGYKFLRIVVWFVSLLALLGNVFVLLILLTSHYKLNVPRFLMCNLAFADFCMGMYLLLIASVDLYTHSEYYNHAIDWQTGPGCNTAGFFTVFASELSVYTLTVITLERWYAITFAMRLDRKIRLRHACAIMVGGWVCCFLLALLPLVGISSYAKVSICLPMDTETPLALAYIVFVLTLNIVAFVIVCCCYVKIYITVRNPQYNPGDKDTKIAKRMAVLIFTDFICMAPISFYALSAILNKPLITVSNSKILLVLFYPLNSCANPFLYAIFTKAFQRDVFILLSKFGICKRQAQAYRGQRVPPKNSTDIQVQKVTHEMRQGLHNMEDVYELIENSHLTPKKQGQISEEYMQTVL
Description: NIH Chemical Genomics Center [NCGC]
NIH Molecular Libraries Screening Centers Network [MLSCN]
PI Name: Dr. Marvin Gershengorn, NIH
Confirmation of Thyroid Stimulating Hormone Receptor Agonists
TSH is an alpha/beta heterodimeric glycoprotein hormone secreted from the anterior pituitary gland which belongs to the glycoprotein hormone family. The actions of TSH are mediated by a seven-transmembrane receptor, which upon TSH binding couples preferentially to the G-alpha (s) protein (Gs), resulting in activation of adenylate cyclase and increase in cyclic adenosine 3', 5' monophosphate (cAMP). The TSH receptor (THSR) is mainly expressed in thyroid follicular cells and regulates their growth and function. Recombinant TSH is used to activate TSHR in patients with thyroid cancer receiving thyroid hormone suppression therapy and to screen for residual tumor after surgery, but it is expensive and must be administered intramuscularly. An orally active small molecule TSHR agonist would serve as an invaluable research tool for studying TSHR pharmacology and physiology, and would have multiple advantages in therapeutic settings. However, no selective small molecule agonist of the TSH receptor exists, and no small molecule screen for TSHR agonists has ever been reported.
A confirmatory assay of putative TSHR agonists was conducted on a different TSHR transfected HEK 293 cell line, using an orthogonal detection technology to measure cAMP stimulation: antibody-based Homogeneous Time Resolved Fluorescence (HTRF).
NCGC Assay Protocol Summary:
Homogeneous Time Resolved Fluorescence (HTRF) cAMP Assay. HEK 293 cells stably transfected with a vector containing the TSHR and maintained under hygromycin selection were obtained from the laboratory of Dr. Marvin Gershengorn. Compounds were assayed using a HTRF cAMP detection kit (Cisbio) on the TSHR transfected cell line. Briefly, 750 cells were plated in 2.5 ul/well of complete media (DMEM containing 10 % FCS, and 100 uM RO 20-1724) in 1536 well solid bottom white plates and 23 nl/well compound in DMSO solution or controls was added. Following 30 minute incubation at room temperature, 2.5 ul/well of labeled d2 cAMP and 2.5 ul/well of anti-cAMP antibody (both diluted 1:20 in lysis buffer) were added to each well using a flying reagent dispenser (Aurora Discovery, San Diego) . Plates were measured using the Envision plate reader (PerkinElmer, Boston, MA) with excitation at 330 nm and emissions of 615 nm and 660 nm.
Keywords: Thyroid-stimulating hormone TSH, TSHR, TSHR agonist, quantitative high throughput screening, qHTS, HTS, probe identification, CNG, cAMP, cyclic nucleotide gated ion channel PubChem
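For activation in this document: HEK 293 cells stably expressing human TSHR with RO 20-1724 phosphodiesterase inhibitor; % of control where 0% means no effect.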
Potency is read from the fitted curve at half-maximal effect.

Potency, active:
COc1ccc(-c2nc3ccccc3c(=O)n2Cc2ccccc2)cc1COc1ccc(NC(C)=O)cc1 8.91 µM
COc1ccc(C2Nc3ccccc3C(=O)N2Cc2cccnc2)cc1COc1ccc(NC(C)=O)cc1 (stereo not given) 35.5 µM
COc1ccc(C2Nc3ccccc3C(=O)N2Cc2cccc(Cl)c2)cc1COc1ccc(NC(C)=O)cc1 (stereo not given) 2.82 µM
COc1ccc(C2Oc3ccccc3C(=O)N2Cc2ccccc2)cc1COc1ccc(NC(C)=O)cc1 (stereo not given) 12.6 µM

Potency, inactive:
COc1ccc(C2Nc3ccccc3C(=O)N2Cc2ccc(C(F)(F)F)cc2)cc1COc1ccc(NC(C)=O)cc1 (stereo not given)
COc1ccc(C2Nc3ccccc3C(=O)N2Cc2ccco2)cc1COc1ccc(N)cc1 (stereo not given)
Cc1ccc(C2Nc3ccccc3C(=O)N2Cc2ccco2)cc1 (stereo not given)
CCOc1cc(C2Nc3ccccc3C(=O)N2c2ccccc2)ccc1O (stereo not given)
O=C1c2ccccc2NC(c2ccccc2Br)N1CCCN1CCOCC1 (stereo not given)
COc1ccc(N2C(=O)c3ccccc3NC23C(=O)N(C)c2ccccc23)cc1 (stereo not given)
COc1ccc(N2C(=O)c3ccccc3NC2c2ccc(OC)c(COc3ccccn3)c2)cc1 (stereo not given)
COc1ccc(C2Nc3ccccc3C(=O)N2CCc2ccc(Cl)cc2Cl)cc1COc1ccc(NC(C)=O)cc1 (stereo not given)
COc1ccc(C(=O)N(Cc2ccccc2)Cc2ccc(OC)c(COc3ccc(NC(C)=O)cc3)c2)c(O)c1
CCN(CC)CCN1C(=O)c2ccccc2NC1c1ccc(OC)c(COc2ccc(NC(C)=O)cc2)c1 (stereo not given)
O=C(c1ccccc1O)N(Cc1ccccc1)Cc1cccs1
O=C1c2ccccc2NC(c2ccccc2O)N1Cc1ccco1 (stereo not given)
COc1ccc2c(c1OC)C(=O)N1c3ccccc3C(=O)N(c3ccccc3)C21 (stereo not given)
O=C1c2ccccc2NC(c2cc(Br)c3c(c2)OCO3)N1Cc1ccco1 (stereo not given)
O=C1c2ccccc2NC(c2ccc3c(c2)OCO3)N1Cc1ccco1 (stereo not given)
O=C(c1cccs1)N(Cc1ccco1)c1ccc(O)cc1
COc1ccc(C2Nc3ccccc3C(=O)N2c2ccc(F)cc2)cc1COc1ccc(NC(C)=O)cc1 (stereo not given)
COc1ccc(C2Nc3ccccc3C(=O)N2Cc2ccccc2)cc1COc1ccccn1 (stereo not given)
COc1ccc2c(c1OC)C(=O)N1c3ccccc3C(=O)N(c3ccc(F)cc3)C21 (stereo not given)
COc1ccc(C2Nc3ccccc3C(=O)N2Cc2ccco2)cc1CN1C(=O)c2ccccc2C1=O (stereo not given)
CCN(CC)CCN1C(=O)c2ccccc2NC1c1cccc(F)c1 (stereo not given)
O=C1c2ccccc2N2C(=O)c3ccccc3C2N1Cc1ccco1 (stereo not given)
COc1ccc(C2Nc3ccccc3C(=O)N2Cc2ccco2)cc1COc1c(C)cccc1C (stereo not given)
CC(=O)Nc1ccc(C2Nc3ccccc3C(=O)N2C2CCCCC2)cc1 (stereo not given)

activation, inactive:
O=C(CSc1nc2scc(-c3ccco3)c2c(=O)n1-c1ccccc1)N1CCOCC1 -0.79% [at 0.00035 µM]
CC1(c2ccccn2)Nc2ccccc2-c2nc3ccccc3n21 (stereo not given) -0.34% [at 0.00035 µM]
CCOC(=O)C1C(=O)Nc2nc(C)nn2C1c1ccccc1 (stereo not given) 2.16% [at 0.00035 µM]
CCOC(=O)N1CCC(NC(=O)c2ccc(CNS(=O)(=O)c3ccc(F)cc3)cc2)CC1 0.984% [at 0.00035 µM]
CCCC(=O)C1=C(SCC)CC(C)(C)C(C(=O)OC)C1=O (stereo not given) 0.0277% [at 0.00035 µM]
Cc1cc(-n2c(C)cc(C(=O)CSc3nnnn3-c3ccc(Cl)cc3)c2C)no1 1.18% [at 0.00035 µM]
COc1ccc(-c2ccc(-c3noc(C)n3)c(OC)n2)cc1 -0.214% [at 0.00035 µM]
CCOc1ccc(N(CC(=O)NCc2cccs2)S(=O)(=O)c2c(C)noc2C)cc1 -0.0859% [at 0.00035 µM]
O=C(CN(Cc1ccccc1Cl)C(=O)Cn1nnc(-c2cccs2)n1)NCC1CCCO1 (stereo not given) 0.671% [at 0.00035 µM]
CN1C(=O)N(C)C2(c3ccccc3)Nn3c(s/c(=C/c4ccco4)c3=O)=NC12c1ccccc1 (stereo not given) 0.345% [at 0.00035 µM]
Cc1occc1-c1nnc(SCC(=O)NCc2ccc3c(c2)OCO3)n1CC(C)C 0.411% [at 0.00035 µM]
Cc1nn(C)c(C)c1S(=O)(=O)N(CC(=O)Nc1ccccn1)c1ccc(C(C)C)cc1 -0.155% [at 0.00035 µM]
